Screening results: PubChem BioAssay, National Center for Advancing Translational Sciences (NCATS)
In the library only some 3.9% were active in any assay of this set; here they are far more common.
HT1080 IDH1KD tx: toxicity to HT-1080 IDH1 knockdown cells (counter line); AID 686971; HT-1080 IDH1 knockdown viability, ATP luminescence, 48 h; Potency, µM (titrated, usually from 46.1 µM), most hits filed as cytotoxic; hit rate 2% among 360,000
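% activity derives from luminescence (CellTiter-Glo), normalised to DMSO and no-cell wells. HT-1080-IDH1KD cells, 750/well, had 48 h compound exposure at 37 °C.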
ATXN viability: cell viability loss in ATXN counter-screen. S2 cells (HEK-293 line with an ATXN2-luciferase reporter) viability, CellTiter-Fluor protease fluorescence, 24 h. Potency, µM (doses to about 56.7 µM), actives largely listed as cytotoxic. hit rate 0.49% among 400,000. AID 651635; note: nearly all actives have a fitted effect of over 40% in size
HepG2 viability: kills HepG2 cells in TGF-b inhibitor counter-screen; HepG2 CAGA-GFP viability, ATP luminescence, 18 h; Potency, µM (doses to about 46.1 µM), actives largely listed as cytotoxic; hit rate 0.76% among 410,000
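HepG2 CAGA-GFP cells (1000/well, DMEM with 1% FBS) received compound, then TGF-beta at 500 pg/mL final, and were incubated 18 hours at 37 degrees C. Viability was read by CellTiter-Glo luminescence. Media-only wells were set as complete cell-killing and DMSO as no toxicity.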
HT1080NT lethal: kills 2HG-producing HT-1080-NT fibrosarcoma cells; Potency, µM (series often up to 46.1 µM), most hits filed as cytotoxic; HT-1080-NT fibrosarcoma viability, CellTiter-Glo ATP luminescence, 48 h; hit rate 1.6% among 360,000;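 note: NT is the 2HG producing partner of a matched IDH1 knockdown line; nearly all actives have a fitted effect of over 55% in size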
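Fibrosarcoma NT cells, 750 per well in 5% FBS RPMI, were exposed to compound for 48 hours. Viability: CellTiter-Glo luminescence.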
ATXN2 expr inh: inhibitors of ATXN2 expression; hit rate 0.72% among 360,000; Potency, µM (titrated, usually from 57 µM), most hits filed as inhibitors; AID 1745845; HEK-293 ATXN2-luciferase reporter, luminescence, 24 h; note: nearly all actives have a fitted effect of over 55% in size
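ATXN2-luciferase reporter cells (luciferase flanked by upstream and downstream ATXN2 gene portions) were treated 24 h at 37 °C with compounds at up to 57 uM. SteadyGlo luminescence gave expression; GF-AFC fluorescence gave viability.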
TGFb inhibitor: inhibitors of TGF-b signaling. AID 588855. hit rate 1.2% among 410,000. HepG2 CAGA-GFP TGF-b/SMAD3 reporter, GFP fluorescence, 18 h; TGF-beta stimulated, 500 pg/mL final. Potency, µM (top dose mostly 46.1 µM), most hits filed as inhibitors; note: nearly all actives have a fitted effect of over 65% in size
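Cell-based qHTS in HEPG2 carrying a CAGA-GFP Smad reporter; compounds added before 500 pg/mL final TGF-beta, 18 h incubation at 37 degrees C, GFP fluorescence quantified per cell by imaging cytometry.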
A number is an active result; n = inactive; u = inconclusive; x = no result shown; [ ] = dose if it differs, or a comment. Calls come from the whole dose curve; as a rule, active = well fitted curve in the direction sought with a large enough effect; inconclusive = small, poorly fitted or top-dose-only effect, or another doubt; inactive = no such curve, though single readings can be large; an effect the other way counts as inactive or inconclusive.

SMILES	HT1080 IDH1KD tx	ATXN viability	HepG2 viability	HT1080NT lethal	ATXN2 expr inh	TGFb inhibitor
COc1ccc2c(c1OC)CN1CCc3cc4c(cc3[C@@H]1[C@@H]2O)OCO4	n	n	n	n	n	n
CN(C)c1nc2cc3c(cc2cc1CN(CC1CCCO1)C(=O)c1cccc(F)c1)OCO3 (configuration not stated)	x	n	x	x	x	x
COc1ccccc1N=C1SC(C(=O)Nc2ccccc2OC)CC(=O)N1C (configuration not stated)	x	x	n	x	x	n
CC(C)N1CCC(N2CCN(CCCc3ccccc3)CC2CCO)CC1 (configuration not stated)	u	n	3.2µM	n	n	n
COc1cccc(-c2nc(CS(=O)(=O)CC(=O)NCCc3ccccc3)c(C)o2)c1	n	n	n	n	n	n
CCCCNC(=S)NNC(=O)CCn1nc(C)c(Br)c1C	1.1µM	n	n	0.89µM	n	n
Cc1ccc(C(C(=O)NC2CCCCC2)N(C(=O)Cc2c[nH]c3ccccc23)c2ccccc2C)o1 (configuration not stated)	23µM	u	n	15µM	n	n
O=C1C2C(c3ccccc3)CC=CC2C(c2ccc3ccccc3c2)N1Cc1ccccc1 (configuration not stated)	x	x	n	x	x	n
CC(C)(C)c1ccc(C(=O)CCCCl)cc1	x	n	x	x	n	x
Cc1cc2c(c(-c3cnccn3)c1)OC(CNC(=O)c1cc(Cl)ccc1F)C2 (configuration not stated)	x	n	x	x	x	x
CN(C1CCc2c(c3ccccc3n2CC(=O)O)C1)S(=O)(=O)c1ccc(F)cc1 (configuration not stated)	x	x	x	x	n	x
Cc1cc(C)c(OCC(=O)N/N=C/c2ccc3c(c2)OCO3)c(C)c1	13µM	n	n	18.4µM	u	u
Cc1ncc(CO)c2c1Oc1nc(-c3ccccc3F)nc(SCC(=O)N(C)c3ccccc3)c1C2	20.6µM	17.8µM	n	u	u	u
CC(C)CN(C(=O)COC(=O)C12CC3CC(CC(O)(C3)C1)C2)c1c(N)n(Cc2ccccc2)c(=O)[nH]c1=O	n	n	n	n	x	n
COc1ccc(/C=C2\SC(=N)N(c3nccs3)C2=O)cc1OC	u	u	n	u	11.2µM	n
Nc1nc(Nc2cccc(F)c2)nc(NCc2ccco2)c1[N+](=O)[O-]	25.9µM	n	n	9.2µM	n	u
CCN(CC)CCC(c1ccc(N(C)C)cc1)c1c(OC)cc(OC)c2c1OC(=O)CC2c1ccc(OC)cc1 (configuration not stated)	x	x	n	x	x	n
CCOC(=O)CSc1nnc2n(-c3ccccc3)c(=O)c3c4c(sc3n12)COC(C(C)C)C4 (configuration not stated)	x	n	n	x	n	n
CN(C)CCNc1ncnc2c1sc1nc(N3CCCC3)c3c(c12)CC(C)(C)OC3	21µM	u	n	u	u	u
NC1=NC(=Nc2ccc(Br)cc2)c2ccccc21	13µM	n	n	23.1µM	n[11.3 µM]	u
COc1ccc(OC(F)(F)F)cc1CC1(C)C(=O)Nc2ccc(-c3ccsc3)cc21 (configuration not stated)	u	x	n	u	n	13µM
CCCNC(=O)C/C(C)=N/NC(=O)COc1ccc(C)cc1Br	n	n	n	n	n	n
N#CCCn1cc(C(=O)Nc2ccc([N+](=O)[O-])cc2)c(-c2cc3ccccc3o2)n1	n	25µM	n	u	x	u
CCc1nc2ccc(C(=O)N(C)CC(=O)Nc3ccc(Cl)c(C(F)(F)F)c3)cc2nc1CC	21µM	n	n	u	n	u
COc1ccc(C2c3ccc(O)cc3Oc3ncn(CCN4CCOCC4)c(=N)c32)cc1 (configuration not stated)	n	n	n	n	n	n
CC(NC(=O)C1CCOCC1)c1nnc2n1CCN(Cc1ccc(F)cc1)CC2 (configuration not stated)	x	n	x	x	x	x
Cn1cc(S(C)=O)c(=O)c2ccc(F)cc21 (configuration not stated)	x	n	x	x	n	x
